WT yeast gro inh – growth inhibition of WT yeast, mitochondrial fusion screen; inhibition, % at 10 µM; mitochondrial fusion phenotypic screen, WT strain; 190,000 tested, 2.1% active; in the data active = inhibition above about 58%; tested in S. cerevisiae
CHOP inh – blocks CHOP induction under ER stress | CHO-K1 CHOP-promoter luciferase, tunicamycin-induced, 15-18 h | inhibition, % at 10 µM | 220,000 tested, 3.8% active | AID 2732;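 active = compounds that reduced the stress-induced luciferase reporter signal by more than about 70% of percent inhibition, limit read from the data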;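 also: 0% = tunicamycin plus vehicle and 100% = wells without tunicamycin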
Lmaj promast – reduces viability of Leishmania major promastigotes; 200,000 tested, 9% active; resazurin fluorescence viability; inhibition, % at 10 µM; in the data active = inhibition above about 50%;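 also: promastigotes grown with compound for 44 hours at 28 °C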
Arbovirus anti – blocks arbovirus infection; inhibition, % at 10 µM; AID 1251; 200,000 tested, 0.37% active; arbovirus infection cell-based antiviral screen; in the data active = inhibition above about 30%
Active calls of the source: *; . = no result given. Most compounds without a hit are left out; they make up all but 12% or so of the library.

SMILES	WT yeast gro inh	CHOP inh	Lmaj promast	Arbovirus anti
Cn1c(C(=O)c2ccccc2[N+](=O)[O-])nc2ccccc21	-12	5	9	20
COc1ccc(C2C(C#N)=C(SC)NC3=C2C(=O)CC(C)(C)C3)cc1 (configuration not stated)	79*	17	0	-2
CC(C)Oc1ccc(CNC2CCOC(C)(C)C2)cc1 (configuration not stated)	26	50	86*	-12
O=C(C[n+]1ccc(C(=O)NCCCO)cc1)c1cccc(Br)c1	.	17	.	.
O=C1c2[nH]nc(-c3ccccc3O)c2C(c2ccc(F)cc2)N1Cc1ccco1 (configuration not stated)	7	82*	94*	-32
Cc1ccc2c(Cl)cc(Cl)c(OCC(=O)Nc3cccc(S(=O)(=O)N(C)C)c3)c2n1	10	26	-5	-10
O=C(Nc1nccs1)c1cccc(NC(=O)c2ccco2)c1	-5	15	97*	10
CC[n+]1ccc(/C=C/c2ccc(N(C)C)cc2)c2ccccc21	87*	69	100*	-25
Cc1cc(=O)oc2cc(OCC(=O)OC(C)C(=O)NC3CCCC3)ccc12 (configuration not stated)	0	4	-5	3
O=C(CN1CCC(NC(=O)c2ccccc2F)CC1)Nc1ccc2c(c1)OCO2	-1	-7	-6	-3
CCOC(=O)C1CCN(C(c2ccccn2)c2c(C)[nH]c3ccccc23)CC1 (configuration not stated)	-16	-106	35	-12
CC(=O)NC1=NC(=O)/C(=C/c2cc(C)n(-c3cccc(C(=O)O)c3)c2C)S1	-17	1	-8	4
CCOC(=O)N1CCC(Nc2c(Nc3ccc(F)cc3)c(=O)c2=O)CC1	2	0	0	-5
CCN(CC)S(=O)(=O)c1ccc(N2CCOCC2)c(NC(=O)C(=O)c2c(-c3ccccc3)cc3ccccn23)c1	4	10	24	-6
CCCC(=O)NC(Nc1cccc(C(F)(F)F)c1)C(Cl)(Cl)Cl (configuration not stated)	14	0	7	-9
CC1=NN(C(=O)c2ccoc2C)C(O)(C(F)(F)F)C1 (configuration not stated)	.	7	.	.
C/C(=N\NC1=NCCN1)c1ccc(N)c([N+](=O)[O-])c1	.	-22	.	.
Cc1ccc(C)n1-c1ccc(C(=O)N/N=C/c2ccncc2)cc1	3	12	12	-7
NNC(=O)c1sc2cc(C(F)(F)F)cnc2c1-c1cccnc1	-10	9	4	-8
Fc1ccc(F)c(C2=NNC(=Nc3ccccc3F)SC2)c1	63*	15	-3	-23
Oc1c(C(c2ccco2)N2CCN(C(c3ccccc3)c3ccccc3)CC2)sc2ncnn12 (configuration not stated)	-6	95*	36	-20
Cc1cccc(OCCN2CSC(=S)N(C)C2)c1	36	-68	100*	-40
COc1ccc(/C=C/C(=O)c2ccccc2)cc1Cn1nnc2ccccc21	24	-66	100*	-34
CCn1c2ccccc2n2c(=O)c(=O)n(CC(=O)Nc3ccc(C(C)C)cc3)nc12	9	87*	2	-6
CCn1ccnc1CN(C)Cc1nc(-c2ccc(C(=O)OC)cc2)no1	.	-2	.	.
SMILES	WT yeast gro inh	CHOP inh	Lmaj promast	Arbovirus anti
O=C(NNC(=O)C(c1ccccc1)c1ccccc1)c1ccccn1	-21	42	99*	-32
CCOC(=O)C1=CN(Cc2ccc(OC)cc2)C=C(C(=O)OCC)C1c1cccs1	32	3	100*	6
Cc1ccc(S(=O)(=O)N2CC3CCCC2C3)cc1 (configuration not stated)	.	14	.	.
COC(=O)c1cc2c(=O)n3ccccc3nc2n(Cc2cccnc2)c1=N	.	.	19	.
Cc1ccc(/C=C/C(=O)c2ccccc2)cc1	.	-42	18	2
CCN(CC)CCCN1C(=O)CSC1c1ccc([N+](=O)[O-])cc1 (configuration not stated)	-5	-11	76*	3
Cc1ccc(S(=O)(=O)c2c(N)n(CCCN(C)C)c3nc4ccccc4nc23)cc1	.	0	.	.
COc1ccc(N2CCN(C(CNC(C)=O)c3ccco3)CC2)cc1 (configuration not stated)	-14	0	1	1
O=C(Nc1cccc2ccccc12)OCc1cncs1	0	-8	2	5
c1ccc(COc2ccc(OCCCCN3CCCCC3)cc2)cc1	25	-16	100*	-20
O=C(N1CCCCCC1)n1c(Cc2ccccc2)nc2ccccc21	9	2	63*	-10
c1cncc(CSc2ccc(-c3ccc4c(c3)OCO4)nn2)c1	8	-32	14	-28
Cc1ccccc1OCC(O)CN(Cc1ccccc1O)C1CCCCC1 (configuration not stated)	22	88*	91*	-26
Cc1c(C)n(CC(O)CN2CCCCCC2)c2ccccc12 (configuration not stated)	24	21	99*	4
CCOC(=O)c1sc(NC(=O)CSc2nc3c(c(=O)n2-c2ccc(F)cc2)SCC3)c(C(=O)OCC)c1C	0	-1	17	-3
COc1ccc(N2C(=O)CCC(C(=O)NCCCN3CCC(C)CC3)C2c2ccc(OC)c(OC)c2)cc1 (configuration not stated)	-14	6	-4	4
O=C(Nc1cccc(F)c1)c1ccc(Br)o1	-2	-9	68*	2
CCOC(=O)Cc1nn(Cc2nc(-c3ccc(C#N)cc3)cs2)c(=O)c2ccccc12	.	-9	.	.
CCN1c2ccccc2-c2nc3ccccc3n2C1c1cccs1 (configuration not stated)	64*	0	96*	1
Cc1ccc(CN=c2c([N+](=O)[O-])nn(-c3cccc(C)c3)n2O)cc1	24	13	20	-6
CCC(CC)C(=O)c1c[nH]c(C(=O)NCCCN2CCOCC2)c1	82*	11	-2	6
Cc1ccc(C)c(S(=O)(=O)N2CCN(C(C(=O)Nc3ccc(F)cc3)c3ccccc3)CC2)c1 (configuration not stated)	0	28	56*	-5
COc1cc(OC)cc(C(=O)N[C@H](C(=O)Nc2ccc(NC(C)=O)cc2)C(C)C)c1	11	17	5	-6
Cc1cccc(-n2ncc3c(N(C)Cc4ccccc4)ncnc32)c1	70*	-24	.	8
Cn1nc(-c2ccccn2)nc2c(=O)n(C)c(=O)nc1-2	.	107*	.	.
SMILES	WT yeast gro inh	CHOP inh	Lmaj promast	Arbovirus anti
COCCNC(=O)c1ccc(N2CCCCC2)c(NS(=O)(=O)c2ccc(C)cc2)c1	12	41	22	2
COc1ccc(C2C(C#N)=C(N)N(c3ccccc3)C3=C2C(=O)CCC3)cc1Cn1cc([N+](=O)[O-])cn1 (configuration not stated)	-9	30	99*	2
Cc1c(C(=O)NCCCN2CCOCC2)sc2nc(-c3ccc(F)cc3)cn12	11	14	79*	-4
c1cn2c(Nc3ccc4c(c3)OCCO4)c(-c3ccc(N4CCOCC4)cc3)nc2cn1	.	-25	.	.
Cc1ccc(S(=O)(=O)N(C)C)cc1NC(=O)COC(=O)c1ccc2c(c1)NC(=O)CS2	.	0	.	.
COc1ccc(NC(=O)c2oc3ccccc3c2NC(=O)c2ccc3c(c2)OCO3)cc1	10	-1	100*	2
COC(=O)c1ccc(-c2noc(CN3C[C@H]4CC[C@H]3C4)n2)cc1	-4	-5	98*	3
Cn1cccc1C(=O)NC(=O)COC(=O)CC12CC3CC(CC(C3)C1)C2	11	80*	-2	-2
O=C(O)C1C2C=CC(C2)C1C(=O)NCc1ccc2c(c1)OCO2 (configuration not stated)	-8	-14	-5	5
